Test results published in PubChem BioAssay (NCI).
“And” between values parts separate entries of the source, which are not always exact repeats. Equal entries are not always repeated. About 83,000 compounds went through this panel and 20% of them were active in at least one assay; those are over-represented in the sample as a whole.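 The test compound was applied at a single concentration to cells in 96-well plates for 48 hours, and percent growth was recorded.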 The source made the active and inactive calls. The calls were made as follows: active = growth percent below 10; inactive = the rest.

Columns and labels:
Experiment in all cases: NCI-60 one-dose screen, 48 h (100 = growth as untreated, 0 = no growth, -100 = all killed)
Details in all cases: 10 µM unless noted
NCI-H23 lung = test system: NCI-H23 lung
NCI-H226 lung = test system: NCI-H226 lung
NCI-H322M lung = test system: NCI-H322M lung
HOP-62 NSCLC = test system: HOP-62 NSCLC
NCI-H460 lung = test system: NCI-H460 lung
HOP-92 NSCLC = test system: HOP-92 NSCLC
NCI-H522 lung = test system: NCI-H522 lung
A549/ATCC NSCLC = test system: A549/ATCC NSCLC
786-0 renal = test system: 786-0 renal
COLO 205 colon = test system: COLO 205 colon
DU-145 prostate = test system: DU-145 prostate
K-562 leukemia = test system: K-562 leukemia
MALME-3M melanoma = test system: MALME-3M melanoma
MDA-MB-231 breast = test system: MDA-MB-231 breast
RXF 393 renal = test system: RXF 393 renal
SF-268 CNS = test system: SF-268 CNS
SF-295 CNS = test system: SF-295 CNS
SF-539 CNS = test system: SF-539 CNS
UACC-257 melanoma = test system: UACC-257 melanoma
M14 melanoma = test system: M14 melanoma

| SMILES | growth (NCI-H23 lung) | growth (NCI-H226 lung) | growth (NCI-H322M lung) | growth (HOP-62 NSCLC) | growth (NCI-H460 lung) | growth (HOP-92 NSCLC) | growth (NCI-H522 lung) | growth (A549/ATCC NSCLC) | growth (786-0 renal) | growth (COLO 205 colon) | growth (DU-145 prostate) | growth (K-562 leukemia) | growth (MALME-3M melanoma) | growth (MDA-MB-231 breast) | growth (RXF 393 renal) | growth (SF-268 CNS) | growth (SF-295 CNS) | growth (SF-539 CNS) | growth (UACC-257 melanoma) | growth (M14 melanoma) |
| --- | --- | --- | --- | --- | --- | --- | --- | --- | --- | --- | --- | --- | --- | --- | --- | --- | --- | --- | --- | --- |
| CN1CCCc2cc(/C=C3\SC(=S)N(C(Cc4ccc(O)cc4)C(=O)O)C3=O)ccc21 (stereo not given) | 78% (inactive) | 99.8% (inactive) | 108% (inactive) | 109% (inactive) | 107% (inactive) | 93.8% (inactive) | 91.5% (inactive) | 105% (inactive) | 99.8% (inactive) | 112% (inactive) | 104% (inactive) | 91.3% (inactive) | 88.9% (inactive) | 96.1% (inactive) | 99.4% (inactive) | 97.2% (inactive) | 98.2% (inactive) | 102% (inactive) | 99.6% (inactive) | 101% (inactive) |
| O=C(CCCCCCCCC(=O)N/N=C\c1ccccc1O)N/N=C\c1ccccc1O | 39.9% (inactive) | -5.86% (active) | 19.5% (inactive) | 0.588% (active) | -11.3% (active) | 41.9% (inactive) | 34.3% (inactive) | 17.1% (inactive) | 3.41% (active) | 43.1% (inactive) | 26.7% (inactive) | 16.4% (inactive) | 15.1% (inactive) | 38.1% (inactive) | 31.1% (inactive) | 14.6% (inactive) | 36% (inactive) | 16.7% (inactive) | 20.2% (inactive) | -9% (active) |
| COc1ccc(-c2nnc3n(C)c(=O)c4ccccc4n23)cc1O | 41.4% (inactive) | 76.8% (inactive) | 44.6% (inactive) | 20.3% (inactive) | 12% (inactive) | 67.3% (inactive) | 15.6% (inactive) | 16.5% (inactive) | 30.8% (inactive) | 16.6% (inactive) | 27.1% (inactive) | 9.1% (active) | 70.8% (inactive) | 36.4% (inactive) | -11.7% (active) | 54.1% (inactive) | 11.6% (inactive) | -3.83% (active) | 49.8% (inactive) | 3.13% (active) |
| CN(C)CCCn1c2nc(=O)[nH]c(=O)c-2nc2cc(Cl)c(Cl)cc21 | 109% (inactive) | 105% (inactive) | 69.1% (inactive) | 117% (inactive) | 107% (inactive) | 88.3% (inactive) | -23.7% (active) | 99% (inactive) | 103% (inactive) | 4.28% (active) | 115% (inactive) | 47.9% (inactive) | 106% (inactive) | 98.6% (inactive) | 111% (inactive) | 108% (inactive) | 99.3% (inactive) | 105% (inactive) | 41.7% (inactive) | 51.1% (inactive) |
| COc1cc(-c2nc(SCCC(C)C)nc(Nc3ccc(F)cc3)c2C#N)cc(OC)c1OC | 84.3% (inactive) | 90.4% (inactive) | 63.2% (inactive) | 17.8% (inactive) | 21.4% (inactive) | 72.6% (inactive) | 75% (inactive) | 28.3% (inactive) | 46.1% (inactive) | 79.6% (inactive) | 66.2% (inactive) | 85.2% (inactive) | 94.4% (inactive) | 38.4% (inactive) | 95.5% (inactive) | 65.9% (inactive) | 85.4% (inactive) | 52.3% (inactive) | 103% (inactive) | 91% (inactive) |
| CN1C(=O)/C(=C/c2ccc(C(=O)Nc3ncc(Cc4ccccc4Cl)s3)cc2)SC1=S | 94.6% (inactive) | 81.4% (inactive) | 72.2% (inactive) | 74.2% (inactive) | 79.5% (inactive) | 75.1% (inactive) | 64.2% (inactive) | 72.2% (inactive) | 87.9% (inactive) | 86.2% (inactive) | 73% (inactive) | 71.8% (inactive) | 62.2% (inactive) | 56.7% (inactive) | 69.1% (inactive) | 80.9% (inactive) | 58.4% (inactive) | 77% (inactive) | 89.3% (inactive) | 42.1% (inactive) |
| CC(=O)c1c(C)nc2ccccc2c1/C=C/c1cccc(C)c1 | 61.6% (inactive) | 75.2% (inactive) | 96.9% (inactive) | 60.9% (inactive) | 33.8% (inactive) | 60.2% (inactive) | 41.5% (inactive) | 43.6% (inactive) | 79.7% (inactive) | 58.5% (inactive) | 88.2% (inactive) | 16.1% (inactive) | 82.9% (inactive) | 63.5% (inactive) | 73.1% (inactive) | 81.9% (inactive) | 58% (inactive) | 61.7% (inactive) | 73.5% (inactive) | 46.3% (inactive) |
| CC(=O)OC[C@]12CCC(C)(C)C=C1[C@H]1CC[C@@H]3[C@@]4(C)CCCNC(C)(C)[C@@H]4CC[C@@]3(C)[C@]1(C)CC2 | 65% (inactive) | 77.9% (inactive) | 98.9% (inactive) | 91.8% (inactive) | 49.4% (inactive) | 83% (inactive) | 39.4% (inactive) | 83% (inactive) | 82.2% (inactive) | 1.01% (active) | 87.4% (inactive) | 14.2% (inactive) | 41.9% (inactive) | 82.1% (inactive) | 89.2% (inactive) | 81.2% (inactive) | 100% (inactive) | 95.2% (inactive) | 31.9% (inactive) | 64.8% (inactive) |
| COc1cc(/C=C2/C=C(c3ccc(C(C)(C)C)cc3)N(CCc3ccc(S(N)(=O)=O)cc3)C2=O)cc(OC)c1OC | 62.3% (inactive) | 62.7% (inactive) | 81.2% (inactive) | 77% (inactive) | 35.6% (inactive) | 23% (inactive) | 49.8% (inactive) | 38.2% (inactive) | 29.7% (inactive) | 34.3% (inactive) | 77.1% (inactive) | 24.5% (inactive) | 68.4% (inactive) | 60.1% (inactive) | 12.4% (inactive) | 58.2% (inactive) | 49.4% (inactive) | 59% (inactive) | 62.2% (inactive) | 36.5% (inactive) |
| CON1CCC[C@]2(C)[C@H]3CC[C@@H]4[C@H]5[C@@H](O)C(C)(C)CC[C@]5(CO)CC[C@@]4(C)[C@]3(C)CC[C@H]2C1(C)C | 102% (inactive) | 92.8% (inactive) | 109% (inactive) | 95.6% (inactive) | 102% (inactive) | 116% (inactive) | 84% (inactive) | 94.2% (inactive) | 100% (inactive) | 105% (inactive) | 99% (inactive) | 87% (inactive) | 110% (inactive) | 90.5% (inactive) | 112% (inactive) | 100% (inactive) | 102% (inactive) | 106% (inactive) | 97.5% (inactive) | 99.6% (inactive) |
| O=c1oc2c(Br)cc(Br)cc2cc1-c1cc(-c2ccc(-c3cc(-c4cc5cc(Br)cc(Br)c5oc4=O)nc(-c4cc5cc(Br)cc(Br)c5oc4=O)c3)cc2)cc(-c2cc3cc(Br)cc(Br)c3oc2=O)n1 | 96.5% (inactive) | 102% (inactive) | 97.3% (inactive) | 104% (inactive) | 105% (inactive) | 108% (inactive) | 86.8% (inactive) | 105% (inactive) | 111% (inactive) | 110% (inactive) | 112% (inactive) | 97.9% (inactive) | 92.6% (inactive) | 93.7% (inactive) | 119% (inactive) | 105% (inactive) | 106% (inactive) | 107% (inactive) | 109% (inactive) | 107% (inactive) |
| O=C(Nc1ccc(F)cc1)c1cc2cc(Nc3nc(-c4ccccc4)nc4ccccc34)ccc2oc1=O | 90.1% (inactive) | 102% (inactive) | 100% (inactive) | 84.2% (inactive) | 113% (inactive) | 103% (inactive) | 97.6% (inactive) | 92.5% (inactive) | 98.4% (inactive) | 123% (inactive) | 108% (inactive) | 102% (inactive) | 103% (inactive) | 90.6% (inactive) | 115% (inactive) | 97.3% (inactive) | 108% (inactive) | 108% (inactive) | 96.6% (inactive) | 102% (inactive) |
| O=C1C=CC(=O)N1c1ccc2ccccc2c1 | 93.4% (inactive) and 103% (inactive) | 97.6% (inactive) and 111% (inactive) | 118% (inactive) and 103% (inactive) | 101% (inactive) | 110% (inactive) and 111% (inactive) | 81.8% (inactive) and 84.1% (inactive) | -58.9% (active) and -24.2% (active) | 99% (inactive) | 103% (inactive) and 104% (inactive) | -58.5% (active) and -42.5% (active) | 94.4% (inactive) and 99.5% (inactive) | 47% (inactive) and 35.5% (inactive) | 69.4% (inactive) and 30.9% (inactive) | 111% (inactive) and 96.5% (inactive) | 83.3% (inactive) and 102% (inactive) | 100% (inactive) and 105% (inactive) | 112% (inactive) and 99% (inactive) | 108% (inactive) and 93.6% (inactive) | 92.5% (inactive) and 91.1% (inactive) | 91.1% (inactive) and 103% (inactive) |
| Nc1ccc(/C=N/Nc2ccnc3c(N)cccc23)c2cccnc12 | 3.42% (active) | 89.3% (inactive) | -4.16% (active) | -64.3% (active) | -63.8% (active) | -17.9% (active) | -52.2% (active) | -43.8% (active) | -87% (active) | -22.8% (active) | -49.1% (active) | -55.7% (active) | 104% (inactive) | -66.6% (active) | -72.5% (active) | -61.8% (active) | -75.6% (active) | -94.9% (active) | 88.1% (inactive) | -78.6% (active) |
